This is a sample that favours compounds with a hit; in the whole collection about 19% have one here.
HT1080NT lethal: qHTS for induction of synthetic lethality in tumor cells producing 2HG: qHTS for the HT-1080-NT fibrosarcoma cell line. HT-1080-NT fibrosarcoma viability, CellTiter-Glo ATP luminescence, 48 h. Potency, µM (series often up to 46.1 µM), without a hit: at the top dose activity, negative = less viability, actives largely listed as cytotoxic. 360,000 tested, 1.6% active;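 further: NT is the 2HG producing partner of a matched IDH1 knockdown line; potency means the concentration at half of the fitted maximal effect; 0% = DMSO-treated cells and -100% = media-only wells without cells; nearly all actives have a fitted effect of over 55% in size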
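Viability by CellTiter-Glo luminescence after 48 h compound exposure at 37C of HT-1080-NT cells (750/well, RPMI, 5% FBS). % activity scaled between DMSO wells and medium-only wells, then curve-fitted and categorized by curve class.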
HT1080 IDH1KD tx: qHTS for induction of synthetic lethality in tumor cells producing 2HG: qHTS for the HT-1080-IDH1KD cell line | HT-1080 IDH1 knockdown viability, ATP luminescence, 48 h | 360,000 tested, 2% active | AID 686971, 2013 | Potency, µM (top dose mostly 46.1 µM), for the others: at the top dose activity, negative = toxicity, actives largely listed as cytotoxic;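 further: potency means the concentration at half of the fitted maximal effect; 0% = DMSO wells and -100% = cell-free medium wells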
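HT-1080-IDH1KD cells (IDH1 knocked down), 750/well in RPMI with 5% FBS, treated with compound 48 h at 37 degrees C. Viability by CellTiter-Glo luminescence, normalised to DMSO and no-cell wells; concentration-response curves classed.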
TDP1 cell CPT: qHTS for Inhibitors of human tyrosyl-DNA phosphodiesterase 1 (TDP1): qHTS in cells in presence of CPT; AID 686979, 2013; Potency, µM (doses to about 46.2 µM), for the others: at the highest dose activity change, negative = growth inhibition, usual class: inhibitors; chicken DT40 Tdp1-/-;hTDP1 cells + 20 nM CPT, ATP luminescence, 48 h; 420,000 tested, 12% active; further: potency means the concentration at half of the fitted maximal effect; nearly all actives have a fitted effect of over 55% in size
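Chicken DT40 Tdp1-/- cells stably complemented with human TDP1 were seeded at 400 cells/well in medium containing 20 nM camptothecin, exposed to pin-transferred compounds, and grown at 37 °C for at least 48 hr. Viability was read as ATP luminescence.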
IL-1B inflam inh: qHTS for Inhibitors of Inflammasome Signaling: IL-1-beta AlphaLISA Primary Screen | THP-1 LPS/ATP IL-1B secretion, AlphaLISA, 16 h; active compounds read low | activity change, % at 57.5 µM | 360,000 tested, 4.7% active | AID 743279, 2014; in the data active means activity change below about -50%; inconclusive means mostly about -30% to -49%
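Secreted IL-1B measured by AlphaLISA bead assay after 16 h compound exposure of THP-1 cells; compounds (final up to 57.5 uM) added 1 h before LPS (250 ng/mL) and ATP (1.25 mM) stimulation; lower signal means less secretion.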
DT40 TDP1 no CPT: qHTS for Inhibitors of human tyrosyl-DNA phosphodiesterase 1 (TDP1): qHTS in cells in absence of CPT; DT40 Tdp1-/- hTDP1 cells, no CPT, ATP luminescence, 48 h; Potency, µM (titrated, usually from 46.2 µM), for the others: at the highest dose activity change, negative = growth inhibition, actives largely listed as inhibitors; 420,000 tested, 15% active; AID 686978, 2013; further: potency means the concentration at half of the fitted maximal effect; nearly all actives have a fitted effect of over 55% in size
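Stably hTDP1-transfected Tdp1-null chicken DT40 cells were treated with library compounds minus camptothecin and grown for at least 48 hr at 37 °C, after which cellular ATP was quantified by luminescence.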
* hit, by the source's call; ? = inconclusive; / = no result given; [ ] = dose if it differs, or a comment. Unless noted, the call rests on the fitted dose curve; in most records, active means well fitted curve in the direction sought with a large enough effect; inconclusive means small, poorly fitted or top-dose-only effect, or another doubt; inactive means no such curve, though single readings can be large; an effect the other way counts as inactive or inconclusive. Unless noted, on the % scale 0 is the no-effect control and ±100 the full control effect.

SMILES	HT1080NT lethal	HT1080 IDH1KD tx	TDP1 cell CPT	IL-1B inflam inh	DT40 TDP1 no CPT
CCOCCCNC(=S)Nc1ccc(S(N)(=O)=O)cc1	2%	6%	0%	11	1%
CCc1nc2c(OCC(=O)C(C)(C)C)cccn2c1N(C)C(=O)COc1ccccc1	9%	0%	-23%	5	-2%
O=C(NCC1CCCO1)C1CC(=O)N(c2ccccc2)C1 (centres undefined)	14%	9%	3%	-5	-14%
COc1ccc(CCNC(=S)Nc2ccc(C(C)C)cc2)cc1	-21%	-6%	?	-16	18µM*
CC1CCCN(CC(=O)Nc2ccc(S(=O)(=O)N3CCCC3)cc2)C1 (centres undefined)	-6%	2%	3%	-8	13µM*
C[C@@H]1CCCCO[C@@H](CN(C)S(=O)(=O)c2ccc(Cl)cc2)[C@@H](C)CN([C@H](C)CO)C(=O)c2cc(N(C)C)ccc2O1	6%	0%	10%	2	10%
O=C(COc1ccc(Cl)cc1)NCCc1csc(-c2ccc(F)cc2)n1	/	/	16µM*	/	15µM*
Cc1cc(Cl)c2oc(C(=O)N3CCOCC3)c(C)c2c1	16%	8%	?	-28	-22%
Cc1ccc(N=C2NC(=O)/C(=C/c3cccn3C)S2)cc1C	-1%	-20%	21µM*	20	9.2µM*
COc1ccc(S(=O)(=O)N2CCCCC2)cc1NC(=O)c1ccc2ccccc2n1	16%	13%	15µM*	-4	13µM*
CC(C)(C)OC(=O)C[C@H]1C/C=C\C[C@H](CC(=O)N(CCO)Cc2ccccc2)C(=O)N[C@@H](Cc2ccccc2)COC1=O	-1%	0%	16µM*	-20	?
COc1ccccc1NC(=O)Nc1nc(C(N)Cc2ccc(Cl)cc2)cs1 (centres undefined)	?	?	9.2µM*	-12	23µM*
COCCNC(=O)c1ccc2c(c1)C(=O)c1ccccc1-2	1%	0%	15%	-22	-20%
C/C(COc1ccccc1)=N\NC(=O)c1nnn(-c2nonc2N)c1CSc1ccc(C)cc1	-6%	-17%	-8%	-29	-15%
Cc1ccccc1CNC(=O)CCC(=O)N1CC2CCCN2c2ccccc21 (centres undefined)	/	/	18µM*	/	23µM*
O=C(Nc1ccc(Cl)c(Cl)c1)Nc1cc(S(=O)(=O)N2CCOCC2)ccc1N1CCCC1	-25%	?	?	-60*	18µM*
COCCNC(=O)C1Cc2c(-c3ccc(NC(C)=O)cc3)ccnc2O1 (centres undefined)	-28%	-24%	?	0	?
O=C1O[C@@H](c2ccccc2)C[C@@H](O)C(=O)CCc2ccccc21	13%	1%	-14%	2	?
CC(=O)Nc1ccc(NC(=O)CSc2ncnc3sc(C)c(C)c23)cc1	-1%	5%	-6%	-27	?
Cc1cc(C(=O)CN2CCC(C)CC2)c(C)n1-c1ccccc1F	-2%	-8%	?	-13	16µM*
Cc1ccc(CN2CCSCC2)cc1	7%	5%	5%	6	1%
COc1cc(C(=O)Nc2ccc(S(=O)(=O)N3CCCCC3)cc2)ccc1OCC(=O)N1CCOCC1	8%	13%	-20%	31	-9%
CCCCCCCCCCCNC(=O)c1ccoc1C	0%	-7%	21µM*	0	18µM*
COC(=O)c1ccc(-n2c(/C=C/c3cc(OC)c(OC)c(OC)c3)nc3cc(Cl)ccc3c2=O)cc1	/	/	18µM*	/	15µM*
CCOC(=O)c1ccc(Nc2cc(-c3ccccc3)nc(C)n2)cc1	/	/	-29%	/	?
CN1C(=O)CC(N2CCN(CC(=O)N3CCCC3)CC2)C1=O (centres undefined)	11%	20%	4%	11	-6%
